These results are taken from PubChem BioAssay.

The test system of assay [1] is Human papillomavirus type 1a protein E7 (residues 44-93). As to the kind of experiment: small molecules binding HPV E7 44-93 – biochemical, small-molecule microarray, residues 44-93, 635 nm fluorescence, primary screen (AID 1108).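 Note: E7 fragment applied at 1 µg/mL in TBST for 1 h at 4 C; score combines spot fluorescence with its signal to noise ratio.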 Conditions: fluorescence 635 nm, higher = more signal.
Assay [2] can be described thus: hepatitis C replication reporter changes, two-sided – Huh7 cells, luciferase reporter, HCV replication inhibitor project, primary screen (AID 1109).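 Note: huh7 hepatoma cells harbouring a luciferase neomycin HCV replicon reporter; luciferase luminescence as measure of HCV replicon replication; test concentration not given here.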 Conditions: Huh7 HCV replicon luciferase reporter, 48 h; higher = more signal. (A reporter such as luciferase makes a cellular process visible.)
In assay [3] the target is Left-right determination factor 2 (Homo sapiens) (UniProt O00292). As to the kind of experiment: small molecules binding LEFTY2 protein – biochemical, small-molecule microarray, 635 nm fluorescence scan, primary screen (AID 1110). Conditions: higher = more signal.
Left-right determination factor 2 (Homo sapiens), sequence (O00292 whole entry, looked up): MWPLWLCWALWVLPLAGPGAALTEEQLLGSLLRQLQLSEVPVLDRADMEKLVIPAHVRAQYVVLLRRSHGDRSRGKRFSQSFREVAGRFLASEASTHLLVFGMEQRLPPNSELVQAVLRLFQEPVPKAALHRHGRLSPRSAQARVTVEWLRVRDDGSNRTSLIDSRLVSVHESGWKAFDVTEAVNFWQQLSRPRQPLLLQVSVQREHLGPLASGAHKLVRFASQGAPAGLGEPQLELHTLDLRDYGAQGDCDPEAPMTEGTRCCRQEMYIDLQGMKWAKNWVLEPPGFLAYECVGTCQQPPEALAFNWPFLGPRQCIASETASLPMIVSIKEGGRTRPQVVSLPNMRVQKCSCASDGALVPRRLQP
Assay [4] deals with Calmodulin-1 (Homo sapiens) (UniProt P0DP23). As to the kind of experiment: small molecules binding calmodulin-1 with EGTA – biochemical, small-molecule microarray, Cy5-labelled CALM1, profiling panel (AID 1111).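 Note: labelled calmodulin applied in Tris saline Tween buffer holding calcium plus EGTA and DTT.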 Conditions: Cy5-CALM1 binding fluorescence, higher = more signal.
Assay [5] shares this target. As to the kind of experiment: small molecules binding Ca-loaded calmodulin-1 – biochemical, small-molecule microarray, Cy5-labelled CALM1, plus calcium, artefact control for SMM control-protein annotation, profiling panel (AID 1112).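 Note: score merges spot fluorescence with signal to noise from triplicate slides.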 Conditions: Cy5-CALM1 binding fluorescence, higher = more signal.
Assay [6] in a line: probe aWnt5a binding to arrayed compounds – biochemical, biotinylated probe, 635/667 nm fluorescence, primary screen (AID 1113).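 Note: score merges 667 nm fluorescence intensity with signal-to-noise per printed feature.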 Conditions: small-molecule microarray, higher = more signal.
Assay [7] is described as follows: probe aShh binding to arrayed compounds – biochemical, biotinylated probe, 635/667 nm fluorescence, primary screen (AID 1114).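 Note: probe is biotin-labelled aShh protein from a stem cell growth factor screen; measures binding of labelled protein to compounds printed on the slide; score merges feature fluorescence at 667 nm with signal-to-noise.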 Conditions: small-molecule microarray, higher = more signal.
Assay [8] can be described thus: probe aNog binding to arrayed compounds – biochemical, biotinylated probe, 635/667 nm fluorescence, primary screen (AID 1115).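 Note: probe is biotinylated aNog protein used at 0.15 µg/mL for 1 h at 4 C; z-score combines 667 nm fluorescence of each spot with its signal to noise.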 Conditions: small-molecule microarray, higher = more signal.
The target of assay [9] is Torsin-1A-interacting protein 1 (Homo sapiens) (UniProt Q5JTV8). As to the kind of experiment: compound microarray binding of lysate hLAP1 – cell lysate, small-molecule microarray, COS7 lysate, 635/667 nm fluorescence, primary screen (AID 1116). Conditions: 635 nm fluorescence, higher = more signal.
Torsin-1A-interacting protein 1 (Homo sapiens), sequence (Q5JTV8 whole entry, looked up): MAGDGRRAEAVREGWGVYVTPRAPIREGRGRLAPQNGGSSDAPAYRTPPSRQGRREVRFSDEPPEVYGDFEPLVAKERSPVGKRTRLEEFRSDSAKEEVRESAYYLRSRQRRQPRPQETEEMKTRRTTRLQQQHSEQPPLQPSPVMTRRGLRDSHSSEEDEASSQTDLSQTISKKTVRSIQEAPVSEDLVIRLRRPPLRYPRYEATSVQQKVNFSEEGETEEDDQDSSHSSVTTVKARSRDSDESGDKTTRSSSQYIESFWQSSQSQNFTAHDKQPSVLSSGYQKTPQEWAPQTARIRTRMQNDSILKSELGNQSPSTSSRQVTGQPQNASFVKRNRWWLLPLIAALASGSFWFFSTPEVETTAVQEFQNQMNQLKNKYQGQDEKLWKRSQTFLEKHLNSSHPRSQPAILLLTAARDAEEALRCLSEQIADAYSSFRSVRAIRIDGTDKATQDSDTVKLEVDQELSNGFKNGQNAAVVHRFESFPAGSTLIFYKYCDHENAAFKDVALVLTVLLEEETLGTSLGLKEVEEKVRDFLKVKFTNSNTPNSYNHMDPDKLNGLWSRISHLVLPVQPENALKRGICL
Assay [10] addresses Alpha-bungarotoxin (Bungarus multicinctus) (UniProt P60615). As to the kind of experiment: compounds binding labelled alpha-BTX control protein – biochemical, small-molecule microarray, Alexa647 label, 635/667 nm fluorescence, artefact control for SMM control protein annotation, profiling panel (AID 1117). Conditions: alpha-BTX-A647 binding fluorescence, higher = more signal.
In a further assay the target is Albumin (Bos taurus) (UniProt P02769). The assay can be described thus: compounds binding labelled BSA control protein – biochemical, small-molecule microarray, Alexa647 label, 635/667 nm fluorescence, artefact control for SMM control protein annotation, profiling panel (AID 1118).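 Note: score merges 667 nm emission intensity and signal-to-noise per printed compound spot.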 Conditions: BSA-A647 binding, fluorescence 635 nm, higher = more signal.
Albumin (Bos taurus), sequence (P02769 whole entry, looked up): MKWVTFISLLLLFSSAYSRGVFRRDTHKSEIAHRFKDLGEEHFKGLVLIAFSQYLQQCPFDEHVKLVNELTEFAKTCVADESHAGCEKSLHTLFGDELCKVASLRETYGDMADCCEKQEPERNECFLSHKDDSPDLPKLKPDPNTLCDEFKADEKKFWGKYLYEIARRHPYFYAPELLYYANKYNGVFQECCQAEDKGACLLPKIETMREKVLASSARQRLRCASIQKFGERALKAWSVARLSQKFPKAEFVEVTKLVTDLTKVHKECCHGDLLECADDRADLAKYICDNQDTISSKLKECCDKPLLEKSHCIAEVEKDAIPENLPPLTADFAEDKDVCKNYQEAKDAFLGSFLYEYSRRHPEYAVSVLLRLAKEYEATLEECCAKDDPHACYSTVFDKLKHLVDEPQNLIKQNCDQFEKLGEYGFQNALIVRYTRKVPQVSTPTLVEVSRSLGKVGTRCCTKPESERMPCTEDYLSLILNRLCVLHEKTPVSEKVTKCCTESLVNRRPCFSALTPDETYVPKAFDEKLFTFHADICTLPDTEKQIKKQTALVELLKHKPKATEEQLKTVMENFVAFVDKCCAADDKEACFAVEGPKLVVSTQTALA
A short description of assay [11]: probe aXIP binding to arrayed compounds – biochemical, NeuroSMM set, 635/667 nm fluorescence, primary screen (AID 1119).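 Note: probe is the protein aXip251-270 applied at 1 µg/mL to compound-printed slides; binding of probe to printed compounds measured as 667 nm fluorescence plus signal to noise.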 Conditions: small-molecule microarray, higher = more signal, called active from +8 up or from −8 down.
Assay [12] in a line: probe aNOTCH3 binding on compound microarray – biochemical, small-molecule microarray, 635/667 nm fluorescence, primary screen (AID 1120).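 Note: probe is a biotin-tagged antibody raised against NOTCH3 rather than NOTCH3 protein; score merges spot fluorescence near 667 nm with spot signal to noise.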 Conditions: higher = more signal.
Assay [13] in a line: probe aNOTCH2 binding on compound microarray – biochemical, small-molecule microarray, 635/667 nm fluorescence, primary screen (AID 1121).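 Note: score merges feature fluorescence read at 667 nm with its signal to noise.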 Conditions: higher = more signal.
Assay [14] deals with Carbonic anhydrase 2 (Homo sapiens) (UniProt P00918). As to the kind of experiment: compounds binding carbonic anhydrase 2 – biochemical, small-molecule microarray, Alexa647-labelled CAII, profiling panel (AID 1122). Conditions: CAII-A647 binding fluorescence, higher = more signal.
Assay [15] is described as follows: COS7 lysate on small-molecule microarray, probe aHis, 635 nm (AID 1123).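 Note: z-score combines 667nm fluorescence intensity with signal-to-noise per printed compound spot.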 Conditions: COS7 cell lysate, fluorescence, higher = more signal.
Assay [16] in a line: probe aLAP1 signal on lysate-treated microarray – cell lysate, small-molecule microarray, COS7 lysate, primary screen (AID 1124).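 Note: lysate comes from COS7 cells expressing LAP1 and is applied at 0.3 µg/mL; score merges spot fluorescence near 667 nm with signal-to-noise over triplicate slides.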 Conditions: probe aLAP1, fluorescence, higher = more signal.
Another assay deals with Sam68 (KHDRBS1). As to the kind of experiment: compounds binding KHDRBS1 protein – biochemical, small-molecule microarray, 635 nm fluorescence, primary screen (AID 1125).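 Note: score merges 667 nm channel intensity with signal to noise over triplicate slides.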 Conditions: higher = more signal.
The subject of assay [17] is Chordin-like protein 2 (CHRDL2). The assay can be described thus: compounds binding chordin-like 2 – biochemical, small-molecule microarray, 635 nm fluorescence, primary screen (AID 1126).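 Note: printed compound slides probed with Chrdl2 protein at 4 µg/mL for 1 h at 4 C; score merges 667 nm emission intensity with signal to noise over three replicate slides.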 Conditions: fluorescence 635 nm, higher = more signal.
Assay [18] concerns the target Concanavalin-A (Canavalia ensiformis) (UniProt P02866). The assay can be described thus: compounds binding concanavalin A lectin – biochemical, small-molecule microarray, Alexa647 label, 635 nm, artefact control for SMM control protein annotation, primary screen (AID 1127).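 Note: z combines 667 nm emission intensity with signal-to-noise across three replicate slides.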 Conditions: ConA-A647 binding fluorescence, higher = more signal.

The structures appear in SMILES notation. The source made the active and inactive calls.

Concanavalin-A (Canavalia ensiformis), sequence (P02866 whole entry, looked up): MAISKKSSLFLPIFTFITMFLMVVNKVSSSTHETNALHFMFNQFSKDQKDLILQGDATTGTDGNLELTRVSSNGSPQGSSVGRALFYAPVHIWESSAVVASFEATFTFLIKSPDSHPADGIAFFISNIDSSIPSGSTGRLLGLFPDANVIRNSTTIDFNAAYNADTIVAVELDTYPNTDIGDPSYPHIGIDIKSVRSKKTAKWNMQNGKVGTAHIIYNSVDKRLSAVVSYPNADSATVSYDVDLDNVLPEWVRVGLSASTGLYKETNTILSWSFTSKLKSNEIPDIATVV
Alpha-bungarotoxin (Bungarus multicinctus), sequence (P60615 whole entry, looked up): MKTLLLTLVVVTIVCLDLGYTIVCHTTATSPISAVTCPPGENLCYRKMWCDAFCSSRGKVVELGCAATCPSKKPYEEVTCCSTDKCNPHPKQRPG

On to `O=C1C2C=CC(C(O)C(c3ccccc3)c3ccccc3)N(Nc3ccc([N+](=O)[O-])cc3)C2C(=O)N1c1ccccc1` (stereo not given), for which the composite z-score in assay [1] was 1.46; in assay [3], 0.737; in [4] it was 0.858; in assay [5], 0.808; in assay [6], 0.122; in assay [7], -0.0211. In addition, the composite z-score in assay [8] was 0.676; in assay [9] it was 0.935; in [10] it was 1.42; with Albumin (Bos taurus) it was 0.751; in [12] it was 0.272; in assay [13] it was -0.115. In addition, the composite z-score in assay [14] was determined as 0.733; in [15], 3.13; in [16], 0.953; in the assay on Sam68 (KHDRBS1), 1.33; in assay [17], 0.0427; in assay [18], 1.17. Further, in assay [2], the z-score is -0.871. Also, the composite Z-score in [11] was -0.214 (inactive).

As to `CCC(=O)[C@]12O[C@@]3([C@@H]4C(=O)OCC[C@@H]41)N(CC)C(C)=C(C(=O)OC)[C@@H](c1ccccc1)N3C2=O`, the composite z-score is -0.933 in assay [1]; 0.594 in [3]; -0.42 in assay [4]; -0.382 in assay [5]; -0.147 in [6]; 0.227 in [7]. Moreover, the composite z-score is -0.131 in assay [8]; -0.303 in assay [9]; 0.175 in assay [10]; -0.499 with Albumin (Bos taurus); -0.122 in [12]; -0.157 in assay [13]. The composite z-score was 0.828 in assay [14]; -0.68 in assay [15]; 0.448 in assay [16]; -0.516 with Sam68 (KHDRBS1); 0.841 in [17]; -0.0306 in assay [18]. The z-score in [2] is -0.206. The composite Z-score in [11] is -0.302 (inactive).

Take `O=C1O[C@@H](c2ccccc2)[C@@H](c2ccccc2)N2[C@@H](c3ccc(O)cc3)[C@]3(C(=O)Nc4ccc(C#CC5(O)CCCCCC5)cc43)[C@@H](C(=O)Nc3nc4ccccc4s3)[C@H]12`: the composite z-score was -0.423 in assay [1]; 0.494 in [3]; 0.395 in [4]; 0.253 in [5]; 0.245 in assay [6]; -0.35 in assay [7]. Further, the composite z-score turned out to be 1.15 in assay [8]; 1.18 in [9]; 1.91 in [10]; 0.839 with Albumin (Bos taurus); 0.173 in assay [12]; 0.0943 in [13]. In addition, the composite z-score is 0.0181 in [14]; 1.95 in assay [15]; 0.807 in assay [16]; 1.35 in the assay with Sam68 (KHDRBS1); 0.896 in assay [17]; 1.08 in assay [18]. For the same molecule, the z-score in [2] was -0.56. Also, the composite Z-score in assay [11] is 0.751 (inactive).

In the case of `CCCC[C@@H]1C[C@H]1[C@@H](NC(=O)c1ccccc1)c1ccccc1C(F)(F)F`, the composite z-score in assay [1] was 1.38; in assay [3], -0.641; in assay [4], 1.04; in assay [5] it was 1.09; in assay [6] it was -0.127; in [7] it was 0.204. In addition, the composite z-score is 1.39 in assay [8]; 1.06 in assay [9]; 1.61 in assay [10]; 1.01 with Albumin (Bos taurus); 0.0493 in assay [12]; 0.0116 in assay [13]. For the same molecule, the composite z-score in assay [14] was determined as 0.412; in [15], 3.03; in assay [16] it was 0.13; in the assay with Sam68 (KHDRBS1) it was 1.14; in assay [17] it was 0.377; in assay [18], 1.17. In addition, the z-score in assay [2] was -0.696. For the same molecule, the composite Z-score in assay [11] is -0.814 (inactive).

As to `O=C1C[C@@](C(=O)NCCN2CCOCC2)(c2ccc([N+](=O)[O-])cc2)[C@@H](c2ccc(CO)cc2)N1C1CCCCC1`, the composite z-score in [1] was 1.39; in assay [3], 1.06; in assay [4], 0.502; in assay [5], -0.142; in assay [6], 0.0621; in assay [7], 0.171. Also, the composite z-score in assay [8] is 0.924; in [9], 1.6; in assay [10], 0.571; with Albumin (Bos taurus) it was -0.218; in assay [12], 0.0597; in assay [13], 0.188. Besides, the composite z-score was 0.656 in [14]; 1.79 in assay [15]; 0.596 in assay [16]; 1.17 in the assay on Sam68 (KHDRBS1); 0.395 in [17]; 1.06 in [18]. The z-score in assay [2] is -0.867. The composite Z-score in assay [11] is -0.346 (inactive).
